INS-1E GSIS act: primary screen for activators of insulin secretion dependent on glucose, INS-1E cells, GLuc reporter luminescence; AID 743287; INS-1E GLuc reporter insulin secretion, 2-3 h; 0.61% of 370,000 active; activation, % at 16.6 µM;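 active = lowest replicate activation of at least 40%, so every replicate reaches that level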
HIV Env fusion: blocks HIV Env-driven cell-cell fusion; inhibition, % at 12.3 µM; AID 651610; HeLa-JRFL Env/CEM21 cell fusion, luciferase; 1.1% of 360,000 active;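 active = mean replicate inhibition score of at least 50 and every replicate individually at or above 50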
CFTR F508del cor: correctors of CFTR F508del function in bronchial epithelial cells; CFBE cells, YFP halide quenching; stimulated with forskolin plus potentiator P3; % fluorescence drop versus neutral controls; activity (quench increase), % at 7.58 µM; 0.36% of 350,000 active; AID 720511;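 active = mean added fluorescence quench of at least 8% versus neutral control, with both replicates also reaching 8%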;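 note: cells transiently co-express mutant CFTR-F508del with the halide-sensitive YFP; corrector assay measuring rescue of mutant channel to the surface after 24 h compound exposure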
EWS-Fli block: EWS/Fli transcriptional activity inhibition. 0.67% of 350,000 active. inhibition, % at 12.6 µM. A673 NR0B1-luciferase reporter, viability-normalised;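 active = mean inhibition of at least 50% after viability correction, with every replicate also passing that limit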;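 note: firefly luciferase signal divided by Alamar Blue viability fluorescence both relative to DMSO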
PAX8 inh HTS: inhibitors of PAX8 transcriptional activity in RMG-I cells | RMG-I TPO-luciferase reporter, SteadyGlo, 24 h | inhibition, % at 12.6 µM | 1.2% of 360,000 active | AID 652154;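 active = mean replicate inhibition at least 60% with every replicate also reaching 60%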;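 note: luciferase light reporting Pax8 driven TPO promoter activity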
PGC1a acetyl inh: PGC1a acetylation modulation, inhibitor mode; U2OS PGC1a acetylation, AlphaScreen anti-acetyl-lysine; with virally co-expressed GCN5 acetyltransferase; 0.17% of 350,000 active; inhibition, % at 15.6 µM; AID 651687;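 active = every replicate shows inhibition of at least 40%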
Hits are given with their value; i = inactive; nt = no result shown; [ ] = dose if it differs, or a comment. Rows were chosen to be rich in hits. Some 2.7% of all compounds tested hit in one or more screens of this group.

SMILES | INS-1E GSIS act | HIV Env fusion | CFTR F508del cor | EWS-Fli block | PAX8 inh HTS | PGC1a acetyl inh
COCCN(C(=O)COC(=O)C12CC3CC(CC(Cl)(C3)C1)C2)c1c(N)n(Cc2ccccc2)c(=O)[nH]c1=O | i | 67.9 | i | i | i | i
CC1CC(C)CN(C(=O)COC(=O)c2cccc([N+](=O)[O-])c2)C1 (stereo not given) | i | i | i | i | i | i
C[C@H](CO)N1C[C@H](C)[C@@H](CN(C)C(=O)Nc2ccc(C(F)(F)F)cc2)Oc2ccc(NS(=O)(=O)c3ccc(F)cc3)cc2CC1=O | i | i | i | i | i | i
O=Cc1s/c(=N\S(=O)(=O)c2ccccc2)n(CCCCl)c1Cl | i | i | i | 55 | 76 | nt
CCC(=O)Nc1ccc2c(c1)OC[C@H](C)N(Cc1cccc(F)c1)C[C@@H](C)[C@H](OC)CN(C)C2=O | i | i | i | i | i | i
COc1cccc(S(=O)(=O)N2CCCCN3[C@H](C2)[C@@H](c2ccc(C#CCC(C)C)cc2)[C@@H]3CO)c1 | i | nt | i | i | i | i
COc1ccc(NC(=O)Nc2ccc3c(c2)C(=O)N([C@@H](C)CO)C[C@H](C)[C@@H](CN(C)Cc2ccncc2)OCCCC[C@H](C)O3)cc1 | i | i | i | i | i | i
CCNC(=O)C[C@H]1C=C[C@@H](NC(=O)NC2CCCCC2)[C@H](CO)O1 | i | i | i | i | i | i
CC(C)[C@H](NC(=O)c1ccccc1)C(=O)OCc1nnc(-c2ccccc2)o1 | nt | i | i | i | i | i
COc1ccc(C2CN=NC23CCCc2ccccc2C3=O)cc1 (stereo not given) | nt | i | nt | nt | nt | i
CCOC(=O)C1=C(c2ccccc2)c2ccccc2N(S(=O)(=O)C(F)(F)F)C1C(=O)OCC (stereo not given) | i | 60 | i | i | i | i
Cc1cccc(C)c1NC(=O)CCCSc1nnc(-c2ccc(Cl)cc2)n1-c1ccccc1 | i | 79 | nt | i | i | nt
CCN(CC)CCCn1c2c(c(SCC(=O)Nc3ccc(F)c(F)c3)nc1=O)CCC2 | i | i | i | i | i | i
CCCC#Cc1ccc2c(c1)O[C@H](CN(C)Cc1ccccc1)[C@@H](C)CN([C@H](C)CO)S2(=O)=O | i | i | i | i | 80.2 | i
COc1cc(C2CC(=O)N(c3ccc(C)cc3)C(=O)C2)cc(OC)c1OC | i | i | 10 | 53 | i | nt
C[C@@H]1CN([C@H](C)CO)C(=O)c2cccc(NC(=O)c3ccc(-c4nccs4)cc3)c2O[C@H]1CN(C)Cc1ccc(C(F)(F)F)cc1 | i | nt | i | i | nt | i
Clc1ccccc1C1=Nn2c(nnc2-c2ccncc2)SC1 | nt | 92.0 | nt | nt | nt | i
C[C@@H](NC(=O)C[C@@H]1C=C[C@H](NC(=O)C2CCC2)[C@H](CO)O1)c1ccccc1 | i | i | i | i | i | i
CCCNC(=O)Nc1ccc2c(c1)C(=O)N(C)C[C@@H](OC)[C@@H](C)CN(C(=O)c1ccccc1F)[C@H](C)CO2 | i | i | i | i | nt | i
CCOC(=O)c1cccc(NC(=O)c2ccc3c(c2)OCO3)c1 | i | i | i | 71 | i | nt
COc1cccc(-c2nnc3n2N=C(C(C)(C)C)CS3)c1 | nt | 111.8 | nt | nt | i | nt
CO[C@H]1CN(C)C(=O)c2cc(C#N)ccc2OCC[C@@H]2CC[C@@H](OC)[C@@H](CN(C)C(=O)[C@@H]1C)O2 | i | i | nt | i | i | nt
CC(C)Cn1c(SCC(=O)NC2CC2)nc2ccccc21 | nt | 95 | i | i | i | i
CC(=O)N[C@H]1CC[C@@H](CC(=O)NCC2CCCCC2)O[C@H]1CO | i | i | i | i | i | i
C[C@@H]1CCCCO[C@@H](CN(C)C(=O)Nc2ccc(C(F)(F)F)cc2)[C@H](C)CN([C@@H](C)CO)C(=O)c2cc(NS(=O)(=O)c3ccc(Cl)cc3)ccc2O1 | i | i | i | i | 69.0 | i
SMILES | INS-1E GSIS act | HIV Env fusion | CFTR F508del cor | EWS-Fli block | PAX8 inh HTS | PGC1a acetyl inh
CC(C)C(CCNC1CCN(C)CC1)c1ccc(Cl)cc1 (stereo not given) | i | i | i | i | i | i
CN(C)CCNc1oc(COc2ccc(-c3ccccc3)cc2)nc1C#N | i | nt | i | i | nt | 58
Cn1nc(C(=O)N2CCCCC2)c2c1-c1ccccc1S(=O)(=O)C2 | i | i | i | i | i | 48
CC(Cl)=CCn1c(NCCc2ccccc2)nc2c1c(=O)n(C)c(=O)n2C | i | 93.6 | i | i | i | i
O=C(N/N=C/c1c(O)ccc2ccccc12)C(=O)N1CCCC1 | nt | i | 12.9 | i | i | i
CC(C)NC(=O)Nc1ccc2c(c1)CC(=O)N(C)C[C@@H](C)[C@@H](CN(C)C(=O)NC(C)C)O2 | i | nt | nt | nt | nt | nt
COCOCCn1cc(CN2CCS(=O)(=O)N(Cc3ccc(-c4ccc(OC)nc4)cc3)C(C)C2=O)nn1 (stereo not given) | i | i | i | i | i | i
C[C@@H]1CN([C@@H](C)CO)C(=O)c2cc(NC(=O)NC3CCCCC3)ccc2O[C@@H]1CN(C)Cc1ccc(C(=O)Nc2ccccc2N)cc1 | i | nt | i | i | i | i
COc1ccc(NC(=O)N(C)C[C@@H]2Oc3c(NC(=O)c4ccncc4)cccc3C(=O)N([C@@H](C)CO)C[C@H]2C)cc1 | i | i | i | i | i | i
CC(C)NC(=O)N1CCCCN2[C@@H](CO)[C@@H](c3ccc(C#CC4CC4)cc3)[C@@H]2C1 | i | nt | i | i | i | i
COc1ccc([Si](C)(C)[C@@H]2[C@@H](CCO)O[C@]3(C(=O)N(c4ccccc4)c4ccccc43)[C@H]2C)cc1 | nt | i | i | i | 93.1 | i
CO[C@H]1CN(C)C(=O)c2ccc(NC(=O)CC(F)(F)F)cc2OC[C@H](C)N(C(=O)C2CCOCC2)C[C@@H]1C | i | nt | i | i | nt | i
O=C(N/N=C/C=C/c1ccc2c(c1)OCO2)c1ccc([N+](=O)[O-])cc1 | 74 | i | nt | nt | nt | i
O=C1[C@H]2[C@@H](c3ccc(Cl)cc3)N3C(=O)N(c4cccc(Cl)c4)C(=O)[C@@]3(Cc3ccc(Cl)cc3)[C@H]2C(=O)N1C1CCCCC1 | i | i | i | i | i | nt
CSc1nnc(NC(=O)c2ccc3c(c2)OCO3)s1 | i | i | i | 62 | i | i
CC(C)C[C@H]1CNC(=S)N1CC1CCCN1C[C@H](Cc1ccccc1)N1C[C@H](Cc2ccc(O)cc2)N(CC2CCCCC2)C1=S (stereo not given in full) | i | i | i | i | i | i
O=C(c1ccccc1)[C@@H]1[C@@H](C(=O)c2ccc(F)cc2)[C@@]2(C(=O)Nc3ccccc32)[C@H]2c3ccccc3C=CN12 | i | 71 | nt | i | i | i
C[C@H](CO)N1C[C@H](C)[C@H](CN(C)C(=O)c2cccc(F)c2)Oc2cc(C#CC3CCCC3)ccc2S1(=O)=O | i | i | i | i | nt | i
O=C(C[C@H]1CC[C@@H]2[C@H](COC[C@H](O)CN2C(=O)c2ccncc2)O1)NCc1cc(F)cc(F)c1 | i | nt | i | i | i | i
C[C@@H]1CN([C@@H](C)CO)C(=O)Cc2cc(NC(=O)Nc3cccc4ccccc34)ccc2O[C@H]1CN(C)C(=O)NC1CCCCC1 | i | i | i | i | i | i
Cc1noc(C)c1NC(=O)Nc1ccc2c(c1)C(=O)N([C@H](C)CO)C[C@@H](C)[C@@H](CN(C)C(=O)Nc1ccccc1)O2 | i | i | i | i | nt | i
